Screens from PubChem.
HP1b binding inh: HTS for Inhibitors of HP1-beta Chromodomain Interactions with Methylated Histone Tails; Chromobox protein homolog 1 (Homo sapiens), P83916; AlphaScreen HP1-beta / biotin-H3K9me3 peptide binding; Potency, µM (doses to about 114 µM), for inactives: at the highest dose activity change, negative = inhibition, actives largely listed as inhibitors; actives 0.56% (n = 390,000); AID 540317, 2011; note: nearly all actives have a fitted effect of over 70% in size
Target sequence (P83916 whole entry, looked up): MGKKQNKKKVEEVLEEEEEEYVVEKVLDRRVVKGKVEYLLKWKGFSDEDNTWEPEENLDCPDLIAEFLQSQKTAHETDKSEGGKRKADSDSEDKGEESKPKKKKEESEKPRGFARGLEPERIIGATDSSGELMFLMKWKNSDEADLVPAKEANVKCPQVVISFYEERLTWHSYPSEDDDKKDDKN
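HP1-beta protein (50 nM final) preincubated 30 min at room temperature with biotinylated H3(1-18)K9me3 peptide (50 nM) in PBS pH 7.4, 0.01% Tween-20, then compound added for 30 min. AlphaScreen streptavidin donor/nickel chelate acceptor beads (10 ug/mL final), 30 min dark, luminescence read.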
BAZ2B inh: qHTS Assay for Inhibitors of BAZ2B; Bromodomain adjacent to zinc finger domain protein 2B (Homo sapiens), Q9UIF8; Potency, µM (highest dose often 114 µM), for the others: at the highest dose activity change, negative = inhibition, actives largely listed as inhibitors; actives 4.4% (n = 360,000); AlphaScreen BAZ2B-H3K14Ac peptide displacement; note: % is set by controls: 0 for no effect and ±100 for the full control effect; nearly all actives have a fitted effect of over 60% in size
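AlphaScreen displacement of biotin-H3(5-23)K14Ac peptide (50 nM final) from BAZ2B (50 nM final) in PBS pH 7.4, 0.01% Tween-20; complex preformed 30 min RT, then compounds (top 110 uM) 30 min RT, beads 20 min dark.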
JMJD2A Tudor: qHTS Assay for Inhibitors of JMJD2A-Tudor Domain; Lysine-specific demethylase 4A (Homo sapiens), O75164; AlphaScreen JMJD2A-Tudor / H3K4me3 peptide binding; Potency, µM (titrated, usually from 114 µM), without a hit: top-dose activity change, negative = inhibition, usual class: inhibitors; actives 4.4% (n = 390,000); note: % is set by controls: 0 for no effect and ±100 for the full control effect; nearly all actives have a fitted effect of over 50% in size
L3MBTL1 block: qHTS Assay for the Inhibitors of L3MBTL1. Potency, µM (top dose mostly 57.1 µM), for the others: top-dose activity, negative = inhibition, usual class: inhibitors. AID 485360, 2010. Lethal(3)malignant brain tumor-like protein 1 (Homo sapiens), Q9Y468. AlphaScreen L3MBTL1–H3K9me1 peptide binding. actives 0.66% (n = 230,000); note: % is set by controls: 0 for no effect and ±100 for the full control effect; nearly all actives have a fitted effect of over 60% in size
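L3MBTL1 (50 nM) pre-complexed 30 min with biotinylated H3(1-15)K9me1 peptide (75 nM), then compounds added for 30 min at room temperature; AlphaScreen streptavidin donor/nickel chelate acceptor beads (10 ug/mL final) read after 30 min dark incubation.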
G9a inh: qHTS Assay for Inhibitors of Histone Lysine Methyltransferase G9a; Histone-lysine N-methyltransferase EHMT2 (Homo sapiens), Q96KQ7; G9a H3K9 monomethylation, AlphaScreen, 2 h; Potency, µM (series often up to 102 µM), for inactives: at the top dose activity, negative = inhibition, actives largely listed as inhibitors; actives 8.8% (n = 350,000); AID 504332, 2011; note: % is set by controls: 0 for no effect and ±100 for the full control effect; nearly all actives have a fitted effect of over 75% in size
Target sequence (Q96KQ7 913-1193 limits assumed): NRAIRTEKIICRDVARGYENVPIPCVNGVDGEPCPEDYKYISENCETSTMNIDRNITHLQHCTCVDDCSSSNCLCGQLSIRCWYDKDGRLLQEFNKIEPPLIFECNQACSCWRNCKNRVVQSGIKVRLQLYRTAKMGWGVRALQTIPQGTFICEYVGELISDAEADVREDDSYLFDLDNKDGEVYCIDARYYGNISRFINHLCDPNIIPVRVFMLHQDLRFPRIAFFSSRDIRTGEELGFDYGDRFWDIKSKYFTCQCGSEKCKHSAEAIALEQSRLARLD
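Compounds were preincubated with 20 nM G9a for 15 min, after which biotinylated H3K9 peptide (500 nM) and SAM (20 uM) started a 2 h room-temperature reaction. Monomethylated product was quantified by antibody-based AlphaScreen chemiluminescence.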
Numbers without * were called inactive; ? = inconclusive; . = not tested or not shown; [ ] = another dose, or the depositor's remark. Compounds with a hit are over-represented: about 11% of the library has one in this group of screens. Calls come from the whole dose curve; as a rule, active = well fitted inhibition curve with a large enough effect; inconclusive = small, poorly fitted or top-dose-only effect; inactive = no such curve, though single readings can be large or run the other way. Potency is the fitted concentration of half-maximal effect.

SMILES | HP1b binding inh | BAZ2B inh | JMJD2A Tudor | L3MBTL1 block | G9a inh
O=C(Nc1ccc2c(c1)OCO2)c1cc(-c2ccncc2)nc2ccccc12 | ? | ? | ? | . | 50µM*
CC1=NN(C(N)=S)C(=O)C1N=Nc1ccc(Br)cc1 (stereo not given) | 14% | -11% | -27% | 14% | .
O=C(Nc1cccc(Cl)c1Cl)c1cc(S(=O)(=O)NCc2ccc3c(c2)OCO3)ccc1F | -4% | 5% | -13% | . | 12%[59 µM]
O=C(Nc1nnc(SCc2ccc(F)cc2)s1)C1Cc2ccccc2CN1C(=O)c1ccco1 (stereo not given) | 28% | -28%[57.1 µM] | -34% | -17% | ?
COc1ccc(C)cc1Nc1n[n+](C)c(-c2ccc(O)cc2O)s1 | 47% | -28% | -17% | -4% | 18µM*
C1CCc2c(nnc3c2-c2nonc2CC3)C1 | 23% | 6% | -3% | ? | 32µM*
CCCC12CN3CC(CCC)(CN(C1)C3c1c(C)[nH]c(=O)[nH]c1=O)C2=O (stereo not given) | 54% | -24% | -9% | . | -29%[59 µM]
CC1(C)Cc2c(C#N)c(NC3CCCCC3)nc(-c3ccco3)c2CO1 | . | 5% | . | 6% | 11µM*
Cc1c(Cc2ccccc2)sc(NC(=O)/C=C/c2cccc3ccccc23)c1C(N)=O | -3% | -11% | 40µM* | 8% | 20µM*
O=C(O)CC(C(=O)O)N1C(=O)/C(=C/C=C/c2ccco2)SC1=S (stereo not given) | 3.5µM* | 5µM* | 3.5µM* | 1.1µM* | -186%[59 µM]
CCOC(=O)Cc1cc(-c2ccc(F)cc2)nc2ccc3ccccc3c12 | 46% | 6% | 4% | -9% | 10%[59 µM]
O=C(CCSCCC(=O)NCc1ccco1)NCc1ccco1 | ? | 56µM* | 20µM* | ? | ?
C[C@@H]1Cc2c(O)c(O)cc(O)c2C(=O)O1 | ? | ? | 56µM* | . | -151%[59 µM]
O=c1cc(O)c2sc(Nc3ccc(F)c(Cl)c3)nc2[nH]1 | 5% | -32% | -14% | . | 28µM*
COc1ccc(N2CCN(C(=O)c3ccc(CSc4ccccc4)cc3)CC2)cc1 | ? | 45µM* | ? | -2% | ?
O=C(c1ccc(C(F)(F)F)cc1)N1CCC(c2noc(-c3ccc(S(=O)(=O)N4CCCC4)cc3)n2)CC1 | 33% | -12% | -15% | . | 0%[59 µM]
Cc1cc(O)c(/C=N/c2ccccn2)c(=O)o1 | 19% | ? | 79µM* | ? | 14µM*
Cc1cccc(NC2CNC(=O)NC2=O)c1 (stereo not given) | 5% | . | -19% | . | .
Cc1ccc(-c2cc(C(=O)NCc3ccco3)c3ccccc3n2)o1 | -22% | 50µM* | 50µM* | ? | ?
O=C(Cn1ccc2ccccc2c1=O)NCC(=O)N1CCCCC1 | -14% | 12% | -18% | . | 5%
Cc1cc(Nc2ccccc2O)nc(C)n1 | 18% | -12% | -17% | . | -11%[59 µM]
CCc1ccc(C2NC(c3ccc(CC)cc3)C([N+](=O)[O-])C(C)(C)C2[N+](=O)[O-])cc1 (stereo not given) | 15% | 1% | -22% | -11% | -9%[59 µM]
Oc1c(Br)cc(Br)cc1C=Nc1ccc2c(c1)OCCO2 | 50% | 7% | -4% | . | -39%
Cc1cc(C(=O)CSc2nnc(N)s2)c(C)n1-c1c(C)n(C)n(-c2ccccc2)c1=O | 1% | -9% | -24% | . | 50µM*
C[C@@H](O)[C@@H]1C(=O)N2C(C(=O)O)=C([C@H]3CCCO3)S[C@H]12 | . | . | . | . | 1%[12.7 µM]
SMILES | HP1b binding inh | BAZ2B inh | JMJD2A Tudor | L3MBTL1 block | G9a inh
CCCCOc1ccc(NC(=O)CN2CCN(CC)CC2)cc1 | ? | 56µM* | 0.79µM* | -1% | 11µM*
O=C(NCCc1ccccc1)c1cnc2sc(N3CCCCC3)nn2c1=O | 36% | -5% | -9% | . | -7%[59 µM]
CCOC(=O)c1sc2ccccc2c1S(=O)(=O)NCc1ccccc1OC | 32% | 4% | -9% | . | 3%[59 µM]
CN(C)c1ccc(N2C(=O)CSC2=S)cc1 | ? | 40µM* | 40µM* | ? | ?
COc1ccc(OCc2ccc(-c3nc(C#N)c(N4CCN(C)CC4)o3)o2)cc1 | ? | 32µM* | 56µM* | . | 18µM*
CCOC(=O)/C(=C\C=C1/Sc2ccccc2N1CC)C(C)=O | 11% | -35% | -30% | -13% | ?
Cc1ccc(/C=N/N2CCN(c3ccccc3)CC2)cc1 | 22% | 14% | -3% | 6% | -13%
Cc1ccc(C(=O)NC2(O)C(=O)c3ccccc3C2=O)cc1C | 15% | -20% | -4% | . | 50µM*
COc1ccccc1NC(=O)C1=C(C)Nc2nc(SCc3ccccc3Cl)nn2C1c1ccncc1 (stereo not given) | 9% | 3% | -18% | . | 6%[59 µM]
COc1ccc(N2CCN(C(CNC(=O)C3CCCCC3)c3ccco3)CC2)cc1 (stereo not given) | ? | -7% | -32% | -16% | 45µM*
COc1ccc(-c2nc(C(=O)O)cs2)cc1OC | 16% | -1% | ? | -11% | ?
O=C(OCC(=O)N1CCN(C(=O)COC(=O)c2ccccc2NCCO)CC1)c1ccccc1NCCO | 41% | . | -2% | . | .
CC(=O)c1cnc(-c2ccccn2)s1 | -18% | -11% | -10% | 17% | 32µM*
COc1cc(OC)cc(C(=O)NCC(=O)N2CC=C(c3ccccc3)CC2)c1 | 17% | -16% | -16% | 29% | 50µM*
CC(=O)SC1CC2=CC(=O)CC[C@]2(C)C2CC[C@@]3(C)[C@@H](CC[C@@]34CCC(=O)O4)C12 (stereo not given in full) | . | . | . | . | 9%[12.7 µM]
COc1ccc(OC)c(CNC(=O)c2cc3ccc4cccnc4c3[nH]2)c1 | 16% | -21%[57.1 µM] | ? | . | -50%[59 µM]
CCOc1ccc(/C=C2/SC(=S)N(C(C(=O)O)c3ccccc3)C2=O)cc1OCC (stereo not given) | ? | 79µM* | ? | . | 45µM*
